Laboratory results reported in PubChem BioAssay.
Calls of active or inactive are those of the source. Unless noted, the rule behind the calls is not given here.

What was measured:
[1] = compounds binding Alexa647 anti-His antibody – biochemical, small-molecule microarray, 635 nm fluorescence, artefact control for SMM control protein annotation, primary screen (AID 1128); details: higher = more signal;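 note: score merges feature fluorescence with signal-to-noise for each printed compound spot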
[2] = test system: Human papillomavirus type 1a E7 protein (residues 1-88); test: HPV1a E7 small-molecule binders, primary screen, biochemical, small-molecule microarray, residues 1-88, 635 nm (AID 1129); details: small-molecule microarray binding, fluorescence 635 nm; higher = more signal
[3] = target: Focal adhesion kinase 1 (Homo sapiens) (UniProt Q05397); test: PTK2 protein binding on printed compound slides – biochemical, small-molecule microarray, 635/667 nm fluorescence, BSA, DTT, primary screen (AID 1130); details: 635 nm fluorescence, higher = more signal;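 note: composite of spot emission at 667 nm and signal to noise over triplicate slides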
Chain of Focal adhesion kinase 1 (Homo sapiens) (Q05397 whole entry, looked up): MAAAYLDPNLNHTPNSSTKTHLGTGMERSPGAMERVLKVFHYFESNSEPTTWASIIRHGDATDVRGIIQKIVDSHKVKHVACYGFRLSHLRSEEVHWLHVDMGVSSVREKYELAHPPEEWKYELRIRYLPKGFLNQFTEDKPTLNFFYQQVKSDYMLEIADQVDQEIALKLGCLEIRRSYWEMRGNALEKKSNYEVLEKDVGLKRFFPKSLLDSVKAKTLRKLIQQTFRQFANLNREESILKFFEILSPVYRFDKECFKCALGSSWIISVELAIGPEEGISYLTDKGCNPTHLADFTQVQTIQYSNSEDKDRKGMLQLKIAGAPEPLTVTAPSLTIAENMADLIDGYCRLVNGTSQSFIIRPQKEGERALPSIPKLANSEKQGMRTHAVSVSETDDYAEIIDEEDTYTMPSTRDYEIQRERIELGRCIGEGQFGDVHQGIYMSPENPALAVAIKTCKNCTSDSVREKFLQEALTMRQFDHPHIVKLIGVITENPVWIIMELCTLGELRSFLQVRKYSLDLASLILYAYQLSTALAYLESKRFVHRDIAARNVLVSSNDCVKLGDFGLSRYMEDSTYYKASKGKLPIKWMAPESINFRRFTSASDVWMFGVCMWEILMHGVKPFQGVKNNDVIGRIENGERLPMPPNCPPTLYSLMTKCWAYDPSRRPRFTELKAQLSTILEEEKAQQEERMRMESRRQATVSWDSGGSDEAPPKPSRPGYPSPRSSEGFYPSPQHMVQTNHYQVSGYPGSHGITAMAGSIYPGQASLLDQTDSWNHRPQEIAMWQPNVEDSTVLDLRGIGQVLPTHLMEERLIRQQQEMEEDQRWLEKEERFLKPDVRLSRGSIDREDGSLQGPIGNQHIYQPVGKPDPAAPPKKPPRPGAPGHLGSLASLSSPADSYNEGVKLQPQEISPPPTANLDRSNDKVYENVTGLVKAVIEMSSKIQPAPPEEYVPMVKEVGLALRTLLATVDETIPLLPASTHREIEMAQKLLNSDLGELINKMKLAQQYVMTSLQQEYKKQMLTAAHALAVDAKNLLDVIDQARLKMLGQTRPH

[4] = test system: Fibrinogen (Alexa647-labelled); test: Alexa647-fibrinogen binding to printed small molecules – biochemical, small-molecule microarray, 635/667 nm fluorescence, artefact control for SMM control-protein annotation, profiling panel (AID 1131); details: fibrinogen-A647 binding fluorescence, higher = more signal;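 note: z-score merges 667 nm fluorescence with per-spot signal-to-noise over triplicate slides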
[5] = target: Follistatin (Homo sapiens) (UniProt P19883); test: FST protein binding to printed compounds – biochemical, small-molecule microarray, 635/667 nm fluorescence, primary screen (AID 1132); details: 635 nm fluorescence, higher = more signal
Chain of Follistatin (Homo sapiens) (P19883 whole entry, looked up): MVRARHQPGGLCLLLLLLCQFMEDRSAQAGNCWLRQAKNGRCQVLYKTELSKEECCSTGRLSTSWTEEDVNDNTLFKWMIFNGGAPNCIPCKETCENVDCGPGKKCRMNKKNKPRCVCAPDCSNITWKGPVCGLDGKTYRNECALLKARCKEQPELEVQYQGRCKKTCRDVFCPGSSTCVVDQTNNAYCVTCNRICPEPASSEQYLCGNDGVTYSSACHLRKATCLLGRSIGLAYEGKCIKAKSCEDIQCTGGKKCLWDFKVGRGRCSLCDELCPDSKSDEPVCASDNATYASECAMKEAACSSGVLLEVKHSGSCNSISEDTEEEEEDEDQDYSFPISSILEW

[6] = target: Fibroblast growth factor 2 (Homo sapiens) (UniProt P09038); test: basic fibroblast growth factor binding to printed compounds – biochemical, small-molecule microarray, 635/667 nm fluorescence, primary screen (AID 1133); details: FGF2, fluorescence 635/667, higher = more signal
Chain of Fibroblast growth factor 2 (Homo sapiens) (P09038 whole entry, looked up): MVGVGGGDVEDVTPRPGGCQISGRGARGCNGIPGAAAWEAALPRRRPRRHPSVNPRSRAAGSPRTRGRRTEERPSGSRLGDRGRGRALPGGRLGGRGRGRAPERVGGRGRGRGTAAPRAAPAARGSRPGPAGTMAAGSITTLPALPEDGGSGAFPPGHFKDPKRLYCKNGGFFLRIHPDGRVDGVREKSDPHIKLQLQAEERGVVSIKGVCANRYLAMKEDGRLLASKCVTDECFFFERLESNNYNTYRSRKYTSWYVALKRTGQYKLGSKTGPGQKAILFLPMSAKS

[7] = JC-1 mitochondrial potential readout, lung cancer cells – cell-based, A549, JC-1 fluorescence, basal, 24 h, 100 nL, profiling panel (AID 1138); details: higher = more signal;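 note: A549 lung adenocarcinoma cells under basal conditions with no added stimulus; test concentration not given here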
Lefty1 = Lefty1 protein binding to printed compounds – biochemical, small-molecule microarray, 635/667 nm fluorescence, primary screen (AID 1139); details: fluorescence 635/667, higher = more signal
[8] = test system: wheat germ agglutinin (Triticum aestivum), Alexa647-labelled; test: Alexa647-WGA lectin binding to printed small molecules – biochemical, small-molecule microarray, 635/667 nm fluorescence, artefact control for SMM control-protein annotation, profiling panel (AID 1140); details: WGA-A647 binding, 635 nm fluorescence, higher = more signal;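 note: score merges 667 nm feature emission with signal to noise over triplicate slides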
[9] = target: Luciferin 4-monooxygenase (Photinus pyralis) (UniProt P08659); test: inhibition of purified Photinus pyralis luciferase – biochemical, luminescence, purified enzyme, 2006 set, primary screen (AID 1141); details: purified firefly luciferase, SteadyGlo luminescence, 30 min; higher = more signal, called active from +8 up or from −8 down;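 note: cell-free assay with purified firefly luciferase at 100 ng per well in PBS; test concentration not given here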
Chain of Luciferin 4-monooxygenase (Photinus pyralis) (P08659 whole entry, looked up): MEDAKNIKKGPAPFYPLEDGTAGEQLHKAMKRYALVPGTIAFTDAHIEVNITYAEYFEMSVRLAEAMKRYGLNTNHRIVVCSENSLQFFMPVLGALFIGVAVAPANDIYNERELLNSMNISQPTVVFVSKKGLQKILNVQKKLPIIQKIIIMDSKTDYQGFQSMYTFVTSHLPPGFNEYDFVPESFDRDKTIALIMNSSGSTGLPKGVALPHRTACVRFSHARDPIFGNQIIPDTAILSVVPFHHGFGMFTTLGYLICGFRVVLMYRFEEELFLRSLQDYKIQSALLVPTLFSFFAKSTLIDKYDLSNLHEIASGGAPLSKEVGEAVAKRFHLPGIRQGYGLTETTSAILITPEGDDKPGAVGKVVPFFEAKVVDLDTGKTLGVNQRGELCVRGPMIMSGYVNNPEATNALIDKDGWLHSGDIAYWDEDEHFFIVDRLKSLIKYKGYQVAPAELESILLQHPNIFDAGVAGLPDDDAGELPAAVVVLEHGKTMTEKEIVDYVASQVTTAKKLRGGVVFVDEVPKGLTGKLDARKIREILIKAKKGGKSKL

[10] = test system: Wnt5a (protein binding on small-molecule microarray); test: small molecules binding Wnt5a protein – biophysical, small-molecule microarray, 635/667 nm fluorescence, primary screen (AID 1142); details: 635 nm fluorescence, higher = more signal;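 note: fluorescence read at 667 nm with signal to noise per printed feature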
[11] = ATP-based viability of Huh7 replicon cells – cell-based, CellTiter-Glo luminescence, basal, 48 h, cytotoxicity control for HCV replication inhibitor project, primary screen (AID 1143); details: higher = more signal, called active from +8 up or from −8 down;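 note: Huh7 hepatoma cells carrying a hepatitis C replication reporter with no stimulus; test concentration not given here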
[12] = Pseudomonas biofilm growth suppression – PAO1 strain, BacTiter-Glo luminescence, LB-PBS, primary screen (AID 1144); details: P. aeruginosa PAO1 biofilm, 12 h, higher = more signal
[13] = basal CRE-LacZ reporter activity in PC12 – cell-based, unstimulated, primary screen (AID 1145); details: no forskolin, luminescence, 4.5 h, higher = more signal, called active from +8 up or from −8 down
[14] = forskolin-driven CRE-LacZ activity in PC12 – cell-based, CRE-LacZ reporter, forskolin-stimulated, primary screen (AID 1146); details: luminescence, 4.5 h, higher = more signal, called active from +8 up or from −8 down;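 note: PC12 cells with 6xCRE LacZ reporter stimulated by forskolin 10 µM; beta-galactosidase reporter signal reflecting CREB driven transcription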
[15] = target: Streptavidin (Streptomyces avidinii) (UniProt P22629); test: compounds binding control protein streptavidin – biophysical, small-molecule microarray, 635/667 nm fluorescence, artefact control for SMM compound annotation, primary screen (AID 1147); details: higher = more signal;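 note: signal reflects streptavidin binding to arrayed compounds as a control protein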
Chain of Streptavidin (Streptomyces avidinii) (P22629 whole entry, looked up): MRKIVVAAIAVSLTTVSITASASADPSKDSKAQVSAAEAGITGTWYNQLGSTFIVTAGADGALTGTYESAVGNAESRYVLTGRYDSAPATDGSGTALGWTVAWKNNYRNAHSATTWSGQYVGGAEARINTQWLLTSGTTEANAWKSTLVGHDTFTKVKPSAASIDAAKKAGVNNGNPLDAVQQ

[16] = probe aInhba binding on compound microarray – biochemical, small-molecule microarray, 635/667 nm fluorescence, primary screen (AID 1148); details: higher = more signal;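 note: score merges 667nm spot fluorescence with signal-to-noise for antibody binding to printed compounds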
Torsin-1A (Homo sapiens) [17] = target: Torsin-1A (Homo sapiens) (UniProt O14656); test: TOR1A wild-type binding on microarray – cell lysate, small-molecule microarray, lysate, 635/667 nm, primary screen (AID 1149); details: COS7 hTOR1A-WT lysate, 635 nm fluorescence, higher = more signal
Chain of Torsin-1A (Homo sapiens) (O14656 whole entry, looked up): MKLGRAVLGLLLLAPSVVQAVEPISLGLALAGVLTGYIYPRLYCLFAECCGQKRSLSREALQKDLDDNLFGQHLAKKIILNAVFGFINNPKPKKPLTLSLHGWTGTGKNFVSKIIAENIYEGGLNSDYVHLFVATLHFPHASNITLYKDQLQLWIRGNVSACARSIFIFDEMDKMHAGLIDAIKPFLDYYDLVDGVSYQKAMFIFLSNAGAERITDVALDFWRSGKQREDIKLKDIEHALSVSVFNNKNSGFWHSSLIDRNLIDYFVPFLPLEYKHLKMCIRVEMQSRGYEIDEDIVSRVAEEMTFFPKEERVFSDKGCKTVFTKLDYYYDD

Torsin-1A (Homo sapiens) [18] = target: Torsin-1A (Homo sapiens) (UniProt O14656); test: torsin A mutant lysate binding on microarrays – cell lysate, small-molecule microarray, COS7 lysate, 635/667 nm fluorescence, primary screen (AID 1150); details: COS7 hTOR1A mutant lysate, 635 nm fluorescence, higher = more signal;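 note: score pools 667 nm emission and signal to noise measuring lysate protein binding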
[19] = test system: Sonic hedgehog protein (Shh); test: Sonic hedgehog microarray binding compounds – biochemical, small-molecule microarray, 635/667 nm fluorescence, primary screen (AID 1151); details: 635 nm fluorescence, higher = more signal;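 note: Shh protein binding to compounds spotted on small-molecule microarray slides; score combines spot fluorescence intensity with signal-to-noise across triplicate slides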

| SMILES | composite z-score [1] | composite z-score [2] | composite z-score [3] | composite z-score [4] | composite z-score [5] | composite z-score [6] | z-score [7] | composite z-score (Lefty1) | composite z-score [8] | z-score [9] | composite z-score [10] | z-score [11] | z-score [12] | z-score [13] | z-score [14] | composite z-score [15] | composite z-score [16] | composite z-score (Torsin-1A (Homo sapiens) [17]) | composite z-score (Torsin-1A (Homo sapiens) [18]) | composite z-score [19] |
| --- | --- | --- | --- | --- | --- | --- | --- | --- | --- | --- | --- | --- | --- | --- | --- | --- | --- | --- | --- | --- |
| CO[C@H]1O[C@H](CO)[C@@H](OC(=O)Nc2ccccc2)[C@@H]2OC(=O)[C@H](Cc3ccccc3)C/C=C/C[C@@H](Cc3ccccc3)C(=O)O[C@@H]12 | 2.3 | 1.13 | 0.473 | 0.718 | 1.29 | 1.74 | 2.27 | 1.33 | 0.588 | -0.617 (inactive) | 0.399 | -3.81 (inactive) | -0.805 (inactive) | 0.512 (inactive) | -1.36 (inactive) | 0.564 | -0.0762 | 0.527 | 0.348 | 1.62 |
| CC1CC/C=C\[C@H]2OC34C=CCN(CCN5CCOCC5)C(=O)[C@H]3N(CCCCCCO)C(=O)[C@@H]4C2C(=O)O1 (stereo not given in full) | -0.37 | -0.986 | -0.411 | -2.12 | 0.0859 | -0.649 | 0.746 | -0.259 | -0.7 | -0.934 (inactive) | -0.603 | 0.524 (inactive) | 0.0591 (inactive) | 0.605 (inactive) | 0.241 (inactive) | -0.66 | -0.104 | -1.52 | -0.948 | 0.527 |
| COc1ccc([Si](C)(C)[C@H]2[C@H](CCn3cc([C@H](O)c4ccccc4)nn3)O[C@@]3(C(=O)N(C)c4c(Br)cc(C)cc43)[C@@H]2C)cc1 | 0.523 | -0.212 | -0.472 | -0.496 | 1.5 | 1.87 | 0.134 | 1.37 | 0.343 | -0.877 (inactive) | -0.0472 | -4.01 (inactive) | -0.23 (inactive) | 7.95 (inactive) | -1.66 (inactive) | -0.124 | -0.208 | 0.877 | 0.19 | 0.964 |
| CCOC(=O)C[C@H]1[C@H](OC(=O)c2cc3ccccc3oc2=O)[C@@H](NC(=O)C2CCCCC2)c2cc(OCCCO)ccc2N1C(=O)Cc1ccc(OC)cc1 | 0.737 | 0.122 | -0.207 | 0.231 | 0.722 | 0.188 | 0.0812 | 0.646 | 0.507 | 0.696 (inactive) | 0.418 | -0.588 (inactive) | -0.273 (inactive) | 0.849 (inactive) | -0.0784 (inactive) | 0.214 | 0.243 | 0.144 | 0.384 | 1.15 |
| C=CCNC(=O)[C@H]1[C@@H]2C(=O)O[C@@H](c3ccccc3)[C@@H](c3ccccc3)N2[C@@H](c2ccc(O)cc2)[C@]12C(=O)Nc1ccc(C#CC3=CCCCC3)cc12 | 1.3 | 1.02 | 0.0897 | 0.531 | 0.886 | 0.355 | 0.88 | 0.916 | 0.622 | 0.0736 (inactive) | 0.121 | -3.15 (inactive) | -0.0901 (inactive) | -0.671 (inactive) | 0.21 (inactive) | 1.18 | 0.616 | 1.75 | 0.462 | 2 |
| C/C=C/CN(C(=O)C#Cc1ccccc1)[C@H](CO[Si](C)(C)C(C)(C)C)c1ccccc1 | -1.73 | -0.0136 | -0.1 | -2.12 | -1.52 | -1.25 | 0.2 | -0.977 | -1.7 | -0.178 (inactive) | -0.515 | -4.31 (inactive) | 1.09 (inactive) | 1.94 (inactive) | -0.757 (inactive) | -1.06 | -0.353 | -0.724 | -0.841 | 0.248 |
